Measured values as given in PubChem BioAssay AID1159580 (chemical genetic matrix, 2015).
“And” between values parts separate entries of the source, which are not always exact repeats. Equal entries are not always repeated. The campaign covered roughly 5,500 compounds. About 2,000 (36%) were called active. Inconclusive results (about 18%) are left out. No stated cut-off is given here; in the data, active means normalized growth mostly below about 0.91 (no sharp cut-off); inconclusive means no clear call, values can overlap the other calls; inactive means mostly above about 0.92. This is one part of the list.

Assay: chemical genetic growth profiling, strain panel (AID 1159580);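 further: tested at 20 µM; growth read once vehicle control cultures reached saturation at 30 °C; 1 = growth at the plate median or of vehicle wells; lower values mean less growth of the strain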
Conditions: S. cerevisiae deletion strains, growth OD

Measured: normalized growth

COc1c(O)cc2oc3cc(O)c(CC=C(C)C)c(O)c3c(=O)c2c1CC=C(C)C
active: locus YAL013W, strain DEP1, hits give low values 0.346 | locus YBR021W, strain FUR4, hits give low values 0.578 | locus YBR229C, strain ROT2, hits give low values 0.913 | locus YBR231C, strain swc5, hits give low values 0.851 | locus YCL029C, strain bik1, hits give low values 0.773 | locus YDL035C, strain GPR1, hits give low values 0.611 | locus YDL074C, strain BRE1, hits give low values 0.242 | locus YDL101C, strain DUN1, hits give low values 0.633 | locus YDL192W, strain arf1, hits give low values 0.579 | locus YDR069C, strain doa4, hits give low values 0.89 | locus YDR101C, strain arx1, hits give low values 0.799 | locus YDR137W, strain rgp1, hits give low values 0.501 | locus YDR159W, strain sac3, hits give low values 0.749 | locus YDR162C, strain NBP2, hits give low values 0.543 | locus YDR195W, strain ref2 0.57 | locus YDR318W, strain mcm21, hits give low values 0.79 | locus YDR388W, hits give low values 0.833 | locus YDR392W, strain spt3, hits give low values 0.673 | locus YDR502C, strain sam2, hits give low values 0.771 | locus YEL061C, strain CIN8, hits give low values 0.68 | locus YER015W, strain faa2, hits give low values 0.901 | locus YER155C, strain BEM2 (second series), hits give low values 0.704 | locus YER155C, strain BEM2, hits give low values 0.388 | locus YER167W, strain BCK2, hits give low values 0.792 | locus YGL078C, strain dbp3, hits give low values 0.878 | locus YGL086W, strain mad1, hits give low values 0.681 | locus YGL248W, strain PDE1, hits give low values 0.67 | locus YGR135W, strain pre9, hits give low values 0.77 | locus YHR030C, strain SLT2, hits give low values 0.538 and 0.687 | locus YHR079C, strain IRE1 (second series), hits give low values 0.918 | locus YHR079C, strain IRE1, hits give low values 0.56 | locus YHR094C, strain hxt1, hits give low values 0.901 | locus YHR129C, strain ARP1, hits give low values 0.545 | locus YHR200W, strain rpn10, hits give low values 0.78 | locus YIL066C, strain RNR3, hits give low values 0.553 | locus YIL125W, strain kgd1, hits give low values 0.744 | locus YIR030C, strain dcg1, hits give low values 0.867 | locus YJL095W, strain BCK1, hits give low values 0.307 and 0.797 | locus YJL129C, strain trk1, hits give low values 0.774 | locus YJL134W, strain LCB3, hits give low values 0.833 | locus YJL164C, strain tpk1, hits give low values 0.894 | locus YJL166W, strain qcr8, hits give low values 0.819 | locus YJL187C, strain SWE1 (second series), hits give low values 0.518 | locus YJR043C, strain POL32, hits give low values 0.538 | locus YKL085W, strain MDH1 (second series), hits give low values 0.724 | locus YKL085W, strain MDH1, hits give low values 0.724 | locus YKL190W, strain CNB1, hits give low values 0.548 | locus YKR001C, strain vps1, hits give low values 0.365 | locus YLR027C, strain aat2, hits give low values 0.916 | locus YLR039C, strain RIC1, hits give low values 0.263 | locus YLR058C, strain SHM2, hits give low values 0.642 | locus YLR113W, strain HOG1, hits give low values 0.426 | locus YLR262C, strain YPT6 (second series), hits give low values 0.667 | locus YLR262C, strain YPT6, hits give low values 0.399 | locus YLR268W, strain sec22, hits give low values 0.704 | locus YLR320W, strain mms22, hits give low values 0.843 | locus YLR330W, strain CHS5, hits give low values 0.534 | locus YLR342W, strain FKS1 (second series), hits give low values 0.591 | locus YLR371W, strain rom2, hits give low values 0.358 | locus YLR418C, strain cdc73, hits give low values 0.259 | locus YML016C, strain PPZ1, hits give low values 0.674 | locus YML032C, strain rad52, hits give low values 0.838 | locus YMR058W, strain fet3, hits give low values 0.9 | locus YMR078C, strain ctf18, hits give low values 0.903 | locus YMR205C, strain PFK2, hits give low values 0.822 | locus YMR223W, strain ubp8, hits give low values 0.786 | locus YMR263W, strain SAP30, hits give low values 0.726 | locus YMR307W, strain GAS1, hits give low values 0.474 | locus YNL067W, strain RPL9B, hits give low values 0.719 | locus YNL071W, strain lat1, hits give low values 0.562 | locus YNL153C, strain GIM3, hits give low values 0.625 | locus YNL233W, strain BNI4, hits give low values 0.51 | locus YNL250W, strain rad50, hits give low values 0.862 | locus YNL271C, strain bni1, hits give low values 0.883 | locus YNL298W, strain CLA4, hits give low values 0.831 | locus YNL307C, strain MCK1, hits give low values 0.385 | locus YNR052C, strain pop2, hits give low values 0.781 | locus YOL006C, strain TOP1, hits give low values 0.279 | locus YOL147C, strain pex11, hits give low values 0.694 | locus YOR061W, strain CKA2, hits give low values 0.707 | locus YOR069W, strain VPS5, hits give low values 0.735 | locus YOR136W, strain idh2, hits give low values 0.899 | locus YOR144C, strain elg1, hits give low values 0.755 | locus YOR184W, strain ser1, hits give low values 0.331 | locus YOR231W, strain MKK1, hits give low values 0.531 | locus YPL051W, strain arl3, hits give low values 0.782 | locus YPL055C, strain LGE1, hits give low values 0.274 | locus YPL256C, strain CLN2, hits give low values 0.741 | locus YPR163C, strain tif3, hits give low values 0.544 | locus YPR167C, strain met16, hits give low values 0.786 | strain wtn01, hits give low values 0.697
inactive: locus YAL021C, strain ccr4, hits give low values 1 | locus YAL026C, strain drs2, hits give low values 0.982 | locus YAL030W, strain snc1, hits give low values 0.984 | locus YBR009C, strain hhf1, hits give low values 0.983 | locus YBR023C, strain chs3, hits give low values 0.923 | locus YBR171W, strain sec66, hits give low values 1.02 | locus YBR279W, strain paf1, hits give low values 0.968 | locus YCL011C, strain gbp2, hits give low values 0.912 | locus YCL016C, strain dcc1, hits give low values 0.957 | locus YCL061C, strain MRC1, hits give low values 0.991 | locus YCL069W, strain vba3, hits give low values 1.01 | locus YCR088W, strain abp1, hits give low values 1 | locus YDL005C, strain med2, hits give low values 1.05 | locus YDL040C, strain nat1, hits give low values 1 | locus YDL185W, strain tfp1, hits give low values 0.916 | locus YDR001C, strain nth1, hits give low values 1.01 | locus YDR297W, strain sur2, hits give low values 0.923 | locus YDR334W, strain swr1, hits give low values 0.999 | locus YDR335W, strain msn5, hits give low values 0.957 | locus YEL003W, strain gim4, hits give low values 0.937 | locus YEL037C, strain rad23, hits give low values 1 | locus YEL061C, strain CIN8 (second series), hits give low values 1.01 | locus YER016W, strain bim1, hits give low values 0.969 | locus YER110C, hits give low values 0.952 | locus YER111C, strain swi4, hits give low values 1.02 | locus YFR010W, strain ubp6, hits give low values 0.978 | locus YGL167C, strain pmr1, hits give low values 1.01 | locus YGL173C, strain kem1, hits give low values 0.979 | locus YGL227W, strain vid30, hits give low values 1 | locus YGL240W, strain doc1, hits give low values 0.887 | locus YGL253W, strain hxk2, hits give low values 0.99 | locus YGR252W, strain gcn5, hits give low values 0.833 | locus YHR013C, strain ard1, hits give low values 0.985 | locus YHR027C, strain rpn1, hits give low values 0.969 | locus YHR142W, strain chs7, hits give low values 0.89 | locus YIL073C, strain SPO22, hits give low values 0.695 | locus YJL092W, strain hpr5, hits give low values 1 | locus YJL115W, strain asf1, hits give low values 1.03 | locus YJL154C, strain vps35, hits give low values 1.04 | locus YJL168C, strain set2, hits give low values 0.948 | locus YJL187C, strain SWE1, hits give low values 0.936 | locus YJR066W, strain TOR1, hits give low values 0.891 | locus YKL009W, strain mrt4, hits give low values 0.885 | locus YKL068W, hits give low values 0.947 | locus YKL160W, strain elf1, hits give low values 0.904 | locus YKR026C, strain gcn3, hits give low values 1 | locus YKR091W, strain srl3, hits give low values 1.01 | locus YLL001W, strain dnm1, hits give low values 0.963 | locus YLL026W, hits give low values 1 | locus YLL041C, strain sdh2, hits give low values 0.986 | locus YLR102C, strain apc9, hits give low values 0.93 | locus YLR258W, strain gsy2, hits give low values 0.939 | locus YLR342W, strain FKS1, hits give low values 0.944 | locus YLR357W, strain rsc2, hits give low values 0.957 | locus YLR370C, strain arc18, hits give low values 0.982 | locus YLR384C, strain iki3, hits give low values 0.983 | locus YML124C, strain tub3, hits give low values 0.938 | locus YMR125W, strain sto1, hits give low values 1.01 | locus YMR129W, hits give low values 0.974 | locus YMR231W, strain pep5, hits give low values 1 | locus YNL183C, strain NPR1, hits give low values 0.887 | locus YNL209W, strain ssb2, hits give low values 0.968 | locus YNL248C, strain rpa49, hits give low values 0.994 | locus YNL322C, strain KRE1 (second series), hits give low values 0.995 | locus YNR049C, strain mso1, hits give low values 0.967 | locus YOL012C, strain htz1 0.271 | locus YOR001W, strain rrp6, hits give low values 0.916 | locus YOR070C, strain gyp1, hits give low values 0.95 | locus YOR080W, strain dia2, hits give low values 0.984 | locus YOR083W, strain WHI5, hits give low values 0.941 | locus YOR106W, strain vam3, hits give low values 0.916 | locus YOR265W, strain rbl2, hits give low values 0.964 | locus YOR270C, strain vph1, hits give low values 0.881 | locus YOR290C, strain snf2, hits give low values 0.912 | locus YOR316C, strain cot1, hits give low values 0.927 | locus YPL078C, strain atp4, hits give low values 0.991 | locus YPL106C, strain sse1, hits give low values 0.856 | locus YPL240C, strain hsp82, hits give low values 0.951 | locus YPR119W, strain clb2, hits give low values 0.931 | locus YPR141C, strain kar3, hits give low values 0.96
